Data reported in PubChem BioAssay.
Activity calls are given as the source filed them. Unless noted, the rule behind the calls is not given here.

Biological target: Dihydroorotate dehydrogenase (quinone), mitochondrial (Plasmodium falciparum (isolate 3D7)) (UniProt Q08210)
Assay: PfDHODH enzyme inhibitors, primary screen, biochemical, C-terminal His tag, absorbance 600 nm (AID 1175);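 note: recombinant parasite enzyme with a five histidine tag at its C terminus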
Details: DCIP absorbance 600 nm, higher = more signal, called active from +8 up or from −8 down
Note: test concentration not given here.

Chain of Dihydroorotate dehydrogenase (quinone), mitochondrial (Plasmodium falciparum (isolate 3D7)) (Q08210 whole entry, looked up): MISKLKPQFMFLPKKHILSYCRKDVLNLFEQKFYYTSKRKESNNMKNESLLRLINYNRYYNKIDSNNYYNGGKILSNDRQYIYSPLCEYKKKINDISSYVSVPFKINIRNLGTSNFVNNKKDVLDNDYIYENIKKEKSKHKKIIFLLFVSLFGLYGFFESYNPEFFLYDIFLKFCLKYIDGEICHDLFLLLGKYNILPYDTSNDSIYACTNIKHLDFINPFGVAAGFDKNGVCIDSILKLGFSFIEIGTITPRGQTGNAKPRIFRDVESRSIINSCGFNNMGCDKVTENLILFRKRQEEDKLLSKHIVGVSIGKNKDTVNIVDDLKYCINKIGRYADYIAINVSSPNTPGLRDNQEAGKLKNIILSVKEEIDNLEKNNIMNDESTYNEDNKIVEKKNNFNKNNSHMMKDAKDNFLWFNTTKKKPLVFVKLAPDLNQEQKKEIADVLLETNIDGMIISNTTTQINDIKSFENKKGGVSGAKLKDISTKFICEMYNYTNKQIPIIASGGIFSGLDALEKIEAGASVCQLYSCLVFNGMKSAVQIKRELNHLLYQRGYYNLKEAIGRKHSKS

Composite z-score, inactive:
COc1ccc([Si](C)(C)[C@@H]2[C@@H](CC(=O)N(CCO)Cc3ccccc3)O[C@]3(C(=O)N(Cc4ccc(I)cc4)c4ccccc43)[C@H]2C)cc1 1.07, CN1C(=O)C2C(C1=O)C1C=C(CCCO)C2C(C2CC2)N1Cc1cccc(OC(F)(F)F)c1 (stereo unspecified) -1.75, CCOC(=O)C[C@H]1[C@H](OC(=O)c2cc3ccccc3oc2=O)[C@@H](NC(=O)CC(C)C)c2cc(OCCCO)ccc2N1C(=O)Cc1ccc(OC)cc1 -0.144, NC(=O)N1C(=O)C2C(C1=O)C1C=C(CCCO)C2C(C2CC2)N1Cc1sc2ccccc2c1Cl (stereo unspecified) -0.744, COCCn1c(C(=O)N(C)C)cc2c1C[C@H]1CN(C(=O)c3ccccc3)[C@@](Cc3ccc(OC)cc3)(C(=O)OC)[C@@H]21 -0.271

Test system: not listed separately
Assay: P. aeruginosa biofilm formation inhibitors, primary screen, strain PAO1, LB-PBS medium, absorbance 600 nm (AID 1176)
Details: P. aeruginosa PAO1 growth/biofilm, A600, 12 h; higher = more signal

z-score, inactive:
CCCNC(=O)[C@@]1(Sc2ccc(C)cc2)CC(=O)N(Cc2ccccc2Cl)[C@@H]1c1ccc(CO)cc1I 0.034, C=CCN1Cc2ccccc2[C@H]2OC(c3ccc(OCCCO)cc3)=N[C@@]2(CCS(=O)(=O)c2ccccc2)C1=O 1.2, [N-]=[N+]=Nc1ccccc1C[C@]1(C(=O)N2CCOCC2)N=C(c2ccc(OCCCO)cc2)O[C@H]1c1ccccc1N=[N+]=[N-] -0.444, C[C@]1(C(=O)O)c2ccccc2C(=O)N(Cc2cc(F)cc(C(F)(F)F)c2)[C@H]1c1ccc(CO)cc1 1.01, CC(C)c1nc2cc(Br)ccc2c(=O)o1 0.13, CN(C)CCCC[C@@H]1NC(=O)[C@H]2C[C@@H](C(=O)O)[C@@H](c3ccc(O)cc3)N2C1=O 1.5, CN1C(=O)C2C(C3CC3)C=C3CN(Cc4cccc(Cl)c4)[C@@H]([C@@H](O)Cc4ccccc4)C3C2C1=O (stereo partly specified) 0.601, C=CCC(OC(C)=O)[C@@H]1[C@@H](N(Cc2ccc(-c3cccc(C(F)(F)F)c3)o2)C(=O)c2ccc(-c3ccccc3)cc2)c2cc(OCCCO)ccc2N1C(=O)c1ccc2ccccc2c1 (stereo partly specified) -0.452, CCCCC(O)C1C=CC2C(=O)N(c3ccccc3)C(=O)C2N1Nc1ccc(C#N)cc1 (stereo unspecified) 0.999, NC(=O)N1C(=O)C2C(C1=O)C1C=C(CCCO)C2C(c2ccc(CN3CCCC3)cc2)N1Cc1sc2ccccc2c1Cl (stereo unspecified) 0.0721, CC(C)=CCCC(C)=CC(O)C1C=CC2C(=O)NC(=O)C2N1Nc1ccccn1 (stereo unspecified) 1.55, Cc1ccc(S[C@]2(C(=O)NCCCN(C)C)CC(=O)N(C3Cc4ccccc4C3)[C@@H]2c2ccc(CO)cc2I)cc1 0.531, COc1ccc(C#Cc2ccc3c(c2)[C@]2(C(=O)N3)[C@H](C(=O)O)[C@H]3C(=O)O[C@H](c4ccccc4)[C@H](c4ccccc4)N3[C@@H]2c2ccccc2OCCO)cc1 3.23, COc1ccc(CCNC(=O)[C@@H]2c3ccccc3C(=O)N(Cc3ccccc3OC)[C@H]2c2ccc(CO)cc2)cc1 0.264, C=CCC(OC(C)=O)[C@@H]1[C@@H](N(Cc2cccc3ccccc23)C(=O)Cc2ccc(OC)cc2)c2cc(OCCCO)ccc2N1C(=O)Cc1ccc2ccccc2c1 (stereo partly specified) -0.853, CC(C)(C)OC(=O)CC[C@@]1(C(=O)NCCN2CCOCC2)N=C(c2ccc(OCCCO)cc2)O[C@@H]1c1ccccc1CN=[N+]=[N-] -0.0988, CC(C)NC(=O)[C@@]1(C)c2ccccc2C(=O)N(Cc2ccccc2)[C@H]1c1ccc(CO)cc1 0.5, CN(C)c1ccc(C(O)C2C=CC3C(=O)N(Cc4ccccc4)C(=O)C3N2n2cnnc2)cc1 (stereo unspecified) 1.77, COc1ccc(C(=O)Nc2ccc(CN3C(=O)[C@@]4(O[C@@H](CCn5cc(CCO)nn5)[C@H]([Si](C)(C)c5ccc(OC)cc5)[C@H]4C)c4ccccc43)cc2)cc1 0.863, CC(C)C[C@H]1NC(=O)C([C@@H](C)OCc2ccccc2)NC(=O)[C@@]23C(=O)N[C@@H](Cc4ccccc4)C2[C@H](C)[C@@]2(C)O[C@H]2C3/C=C/C/C=C\CNC1=O (stereo partly specified) 0.294, COc1ccc([Si](C)(C)[C@@H]2[C@@H](CC(=O)N3CCC[C@H]3CO)O[C@]3(C(=O)N(Cc4cccc(N5CCCCC5=O)c4)c4ccccc43)[C@H]2C)cc1 0.319, CO[C@H]1O[C@H](CO)[C@@H](OC(=O)Nc2ccccc2-c2ccccc2)[C@H](OC(=O)Nc2ccccc2)[C@H]1OC(=O)Nc1ccccc1 2.11, CCCCC(O)C1C=CC2C(=O)N(c3ccccc3)C(=O)C2N1Nc1ccc([N+](=O)[O-])cc1 (stereo unspecified) 1.03, C=CCNC(=O)[C@@H]1[C@H]2C(=O)O[C@H](c3ccccc3)[C@H](c3ccccc3)N2[C@H](c2ccc(OCCO)cc2)[C@@]12C(=O)Nc1ccc(C#CC3(O)CCCCCC3)cc12 2.09, CN1C(=O)C2C(C1=O)C1C=C(c3ccc(CO)cc3)C2C(C2CC2)N1C (stereo unspecified) -0.305, COC(=O)[C@@]1(Cc2ccc(F)cc2)[C@H]2c3cc(C(=O)N4CCCC4)n(Cc4ccccn4)c3C[C@H]2CN1C(=O)c1ccccc1 1.03, NC(=O)N1C(=O)C2C(C1=O)C1C=C(CCCO)C2C(c2ccc(CN3CCCC3)cc2)N1Cc1cc2c(cc1Br)OCO2 (stereo unspecified) 0.792, CCCCN1CC=CC23O[C@@H]4/C=C\CCCOC(=O)C4[C@H]2C(=O)N(C(CO)C(C)C)[C@@H]3C1=O (stereo partly specified) -0.0432, O=C1O[C@H](c2ccccc2)[C@H](c2ccccc2)N2[C@H]1[C@@H](C(=O)N1CCN(c3ncccn3)CC1)[C@]1(C(=O)Nc3ccc(C#CCCO)cc31)[C@H]2c1ccc(O)cc1 0.462, O=C1NC(=O)C2C1C=CC(C(O)c1ccc([N+](=O)[O-])cc1)N2Nc1ccccn1 (stereo unspecified) 0.586, O=C1C2C=CC(C(O)c3ccc([N+](=O)[O-])cc3)N(Nc3ccccc3F)C2C(=O)N1c1ccccc1 (stereo unspecified) 1.19, COc1ccc([Si](C)(C)[C@@H]2[C@@H](CC(=O)N(CCO)Cc3ccccc3)O[C@]3(C(=O)N(Cc4ccc(I)cc4)c4ccccc43)[C@H]2C)cc1 1.1, CN1C(=O)C2C(C1=O)C1C=C(CCCO)C2C(C2CC2)N1Cc1cccc(OC(F)(F)F)c1 (stereo unspecified) 0.559, CCOC(=O)C[C@H]1[C@H](OC(=O)c2cc3ccccc3oc2=O)[C@@H](NC(=O)CC(C)C)c2cc(OCCCO)ccc2N1C(=O)Cc1ccc(OC)cc1 -0.423, NC(=O)N1C(=O)C2C(C1=O)C1C=C(CCCO)C2C(C2CC2)N1Cc1sc2ccccc2c1Cl (stereo unspecified) -0.0099, COCCn1c(C(=O)N(C)C)cc2c1C[C@H]1CN(C(=O)c3ccccc3)[C@@](Cc3ccc(OC)cc3)(C(=O)OC)[C@@H]21 0.784
